Measurements published in PubChem BioAssay (EPA / NIEHS).
Several values for one entry are separate records, joined by “and”; a condition that tells them apart may be missing. Equal entries are not always repeated. Some structures have more than one record in an assay (separate samples or runs), and their calls can disagree. Activity calls are given as the source filed them. How the source made its calls: active means hit-call score of the fitted dose curve at least 0.9, where 1 is the maximum; inactive means score below 0.9.

The molecules below were run on Vascular cell adhesion molecule 1 (VCAM1), VCAM1 (gene 7412) (assay: BSK_IMphg_VCAM1: BioMAP Diversity Plus: IMphg Assay for Vascular cell adhesion molecule 1 (VCAM1) Biomarker Activity (AID 2284286)). Details: primary human endothelial cells with macrophages.
Procedure, shortened: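 ELISA read-out of VCAM-1 on venular endothelial cell/macrophage co-cultures at 24 h post-treatment, with DMSO as baseline and positive-direction fitting. Parallel sulforhodamine B total-protein staining (560 nm) served as the overt cytotoxicity measure.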

| SMILES | AC50 | outcome |
| --- | --- | --- |
| O=C(CC(=O)C(F)(F)C(F)(F)C(F)(F)F)c1cccs1 | 50.5 µM (active) and 43.4 µM (active) |  |
| C=CC(=O)OCCC(F)(F)C(F)(F)C(F)(F)C(F)(F)C(F)(F)C(F)(F)C(F)(F)C(F)(F)F |  | inactive |
| O=C(O)CCC(F)(F)C(F)(F)C(F)(F)C(F)(F)C(F)(F)C(F)(F)F |  | inactive |
| O=C(O)CCC(F)(F)C(F)(F)C(F)(F)C(F)(F)C(F)(F)F |  | inactive |
| OCC(F)(F)C(F)(F)C(F)(F)C(F)(F)C(F)(F)C(F)(F)C(F)(F)C(F)(F)C(F)(F)C(F)(F)C(F)(F)F |  | inactive |
| O=P(O)(O)CCC(F)(F)C(F)(F)C(F)(F)C(F)(F)C(F)(F)C(F)(F)F |  | inactive |
| CN(CCO)S(=O)(=O)C(F)(F)C(F)(F)C(F)(F)C(F)(F)C(F)(F)C(F)(F)C(F)(F)C(F)(F)F |  | inactive |
| O=S(=O)(O)C(F)(F)C(F)(F)C(F)(F)C(F)(F)C(F)(F)C(F)(F)C(F)(F)C(F)(F)C(F)(F)C(F)(F)F |  | inactive |
| CN(Cc1cnc2nc(N)nc(N)c2n1)c1ccc(C(=O)N[C@@H](CCC(=O)O)C(=O)O)cc1 |  | inactive |
| O=P(O)(O)CCC(F)(F)C(F)(F)C(F)(F)C(F)(F)C(F)(F)C(F)(F)C(F)(F)C(F)(F)F |  | inactive |
| O=C(O)C(F)(F)OC(F)(F)C(F)(F)OC(F)(F)C(F)(F)OC(F)(F)C(F)(F)C(F)(F)C(F)(F)F | 51.8 µM (active) and 48.8 µM (active) |  |

The molecules below were run on Intercellular Adhesion Molecule 1 (ICAM1), ICAM1 (gene 3383) (assay: BSK_hDFCGF_ICAM1: BioMAP Diversity Plus: hDFCGF Assay for Intercellular Adhesion Molecule 1 (ICAM1) Biomarker Activity (AID 2284287)). Details: primary human foreskin fibroblasts.
Procedure, shortened: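 ICAM-1 ELISA readout 24 h after dosing, DMSO as baseline, in human dermal foreskin fibroblast cultures. Cytotoxicity checked in parallel wells by SRB staining (0.1% SRB, 10% TCA fixation, 560 nm).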

| SMILES | AC50 | outcome |
| --- | --- | --- |
| Oc1c(Cl)cc(Cl)cc1Sc1cc(Cl)cc(Cl)c1O | 2.56 µM (active) and 2.73 µM (active) |  |
| O=C(CC(=O)C(F)(F)C(F)(F)C(F)(F)F)c1cccs1 |  | inactive |
| C=CC(=O)OCCC(F)(F)C(F)(F)C(F)(F)C(F)(F)C(F)(F)C(F)(F)C(F)(F)C(F)(F)F | 1.19 µM (active) | inactive |
| O=C(O)CCC(F)(F)C(F)(F)C(F)(F)C(F)(F)C(F)(F)C(F)(F)F |  | inactive |
| O=C(O)CCC(F)(F)C(F)(F)C(F)(F)C(F)(F)C(F)(F)F |  | inactive |
| OCC(F)(F)C(F)(F)C(F)(F)C(F)(F)C(F)(F)C(F)(F)C(F)(F)C(F)(F)C(F)(F)C(F)(F)C(F)(F)F |  | inactive |
| O=P(O)(O)CCC(F)(F)C(F)(F)C(F)(F)C(F)(F)C(F)(F)C(F)(F)F |  | inactive |
| CN(CCO)S(=O)(=O)C(F)(F)C(F)(F)C(F)(F)C(F)(F)C(F)(F)C(F)(F)C(F)(F)C(F)(F)F |  | inactive |
| Oc1ccc(Cc2ccccc2O)cc1 |  | inactive |
| CCCCCCCCCCCC | 11.7 µM (active) and 10.3 µM (active) |  |
| O=S(=O)(O)C(F)(F)C(F)(F)C(F)(F)C(F)(F)C(F)(F)C(F)(F)C(F)(F)C(F)(F)C(F)(F)C(F)(F)F |  | inactive |
| CN(Cc1cnc2nc(N)nc(N)c2n1)c1ccc(C(=O)N[C@@H](CCC(=O)O)C(=O)O)cc1 |  | inactive |
| O=C1NS(=O)(=O)c2ccccc21 |  | inactive |
| O=P(O)(O)CCC(F)(F)C(F)(F)C(F)(F)C(F)(F)C(F)(F)C(F)(F)C(F)(F)C(F)(F)F | 25.7 µM (active) | inactive |
| O=C(O)C(F)(F)OC(F)(F)C(F)(F)OC(F)(F)C(F)(F)OC(F)(F)C(F)(F)C(F)(F)C(F)(F)F | 19.7 µM (active) and 17.2 µM (active) |  |
